Counter-ions that a name gives are not always drawn. ± gives the standard deviation of the averaged measurements.
Columns and labels:
Test in all cases: growth (OD600 after 10 h); higher = more growth (less inhibition)
[1] = tested on: E. coli TESEC Alr+ wild-type control; details: compound 0.1 mM; raw OD600 reference: median of DMSO wells 0.241, cell-free background 0.041
Protocol: (§1)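 TESEC Mtb Alr E. coli, or the Alr+ wild-type control, in 384-well plates with Prestwick library compounds at 0.1 mM and 1% DMSO, across arabinose induction levels of 1E3 to 1E7 nM. Growth is read as OD600 after 10 h at 37 °C in triplicate biological replicates.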

E. coli TESEC Mtb Alr [2] = details: compound 0.1 mM
Protocol: as §1

E. coli TESEC Mtb Asd = details: compound 0.1 mM
Protocol: (§2)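 TESEC E. coli strains in which the native enzyme is deleted and replaced by arabinose-inducible Mtb Asd, DapB, CysH or TrpD, each grown in its selective medium. Strains were screened against the Prestwick library at 0.1 mM and 1% DMSO in 384-well format at low and high arabinose induction. Growth is read as OD600 after 10 h in triplicate.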

E. coli TESEC Mtb DapB = details: compound 0.1 mM
Protocol: as §2

E. coli TESEC Mtb Alr [3] = details: compound 0.1 mM; remark: listed apart in the source
Protocol: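 TESEC Mtb Alr E. coli (ΔaraC ΔtolC ΔentC Δalr ΔdadX, arabinose-inducible Mtb Alr) or the Alr+ wild-type control strain, grown in defined M9-fructose medium without D-alanine in 96-well plates with Prestwick library compounds at 0.1 mM and 1% DMSO. Low Alr induction is 0.1 µM arabinose and high induction is 10 mM arabinose.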

[4] = arabinose 1000 nM, raw OD600 reference: median of DMSO wells 0.294, cell-free background 0.041
[5] = arabinose 10000 nM, raw OD600 reference: median of DMSO wells 0.264, cell-free background 0.041
[6] = arabinose 100000 nM, raw OD600 reference: median of DMSO wells 0.201, cell-free background 0.041
[7] = arabinose 1000000 nM, raw OD600 reference: median of DMSO wells 0.193, cell-free background 0.041
[8] = arabinose 10000000 nM, raw OD600 reference: median of DMSO wells 0.146, cell-free background 0.041
[9] = arabinose induction (level): High, raw OD600 reference: median of DMSO wells 0.331, cell-free background 0.041
[10] = arabinose induction (level): Low, raw OD600 reference: median of DMSO wells 0.417, cell-free background 0.041
[11] = arabinose induction (level): High, raw OD600 reference: median of DMSO wells […], cell-free background 0.041
[12] = arabinose induction (level): Low, raw OD600 reference: median of DMSO wells 0.227, cell-free background 0.041
[13] = arabinose 100 nM, raw OD600 reference: median of DMSO wells 0.413, cell-free background 0.052
[14] = arabinose 10000000 nM, raw OD600 reference: median of DMSO wells […], cell-free background 0.052

Compound	growth [1]	growth (E. coli TESEC Mtb Alr [2]; [4])	growth (E. coli TESEC Mtb Alr [2]; [5])	growth (E. coli TESEC Mtb Alr [2]; [6])	growth (E. coli TESEC Mtb Alr [2]; [7])	growth (E. coli TESEC Mtb Alr [2]; [8])	growth (E. coli TESEC Mtb Asd; [9])	growth (E. coli TESEC Mtb Asd; [10])	growth (E. coli TESEC Mtb DapB; [11])	growth (E. coli TESEC Mtb DapB; [12])	growth (E. coli TESEC Mtb Alr [3]; [13])	growth (E. coli TESEC Mtb Alr [3]; [14])
NS(=O)(=O)c1cc2c(cc1Cl)NC(CC1CCCC1)NS2(=O)=O (stereo unspecified) [Cyclopenthiazide]	0.236 ± 0.0074	0.278 ± 0.0078	0.2543 ± 0.0017	0.273 ± 0.013	0.191 ± 0.0034	0.143 ± 0.0052	0.377 ± 0.063	0.314 ± 0.053	0.212 ± 0.0077	0.214 ± 0.0079	0.375 ± 0.011	0.356 ± 0.0061
COc1ccc(Cl)cc1C(=O)NCCc1ccc(S(=O)(=O)NC(=O)NC2CCCCC2)cc1 [Glibenclamide]	0.122 ± 0.0053	0.166 ± 0.035	0.146 ± 0.004	0.144 ± 0.0077	0.0688 ± 0.0014	0.125 ± 0.0025	0.154 ± 0.02	0.218 ± 0.015	0.158 ± 0.013	0.173 ± 0.014	0.349 ± 0.12	0.0906 ± 0.0069
CCn1cc(C(=O)O)c(=O)c2cnc(N3CCNCC3)nc21 [Pipemidic acid]	0.116 ± 0.0069	0.0801 ± 0.033	0.063 ± 0.0022	0.117 ± 0.0072	0.0845 ± 0.028	0.147 ± 0.0057	0.157 ± 0.019	0.149 ± 0.014	0.188 ± 0.0053	0.168 ± 0.0065	0.156 ± 0.021	0.082 ± 0.0092
O=C(Nc1cccc2c(=O)cc(-c3nnn[nH]3)oc12)c1ccc(OCCCCc2ccccc2)cc1 [Pranlukast]	0.23 ± 0.0033	0.238 ± 0.0077	0.196 ± 0.0094	0.227 ± 0.0058	0.144 ± 0.0097	0.178 ± 0.0095	0.236 ± 0.0051	0.238 ± 0.014	0.158 ± 0.014	0.195 ± 0.015	0.424 ± 0.0063	0.308 ± 0.013
COC(=O)C1=C(C)NC(C)=C(C(=O)OC(C)C)C1c1cccc2nonc12 (stereo unspecified) [Isradipine]	0.149 ± 0.0056	0.206 ± 0.0037	0.254 ± 0.015	0.164 ± 0.0057	0.0817 ± 0.0022	0.154 ± 0.0037	0.166 ± 0.018	0.259 ± 0.041	0.19 ± 0.019	0.21 ± 0.011	0.394 ± 0.01	0.167 ± 0.038
CC(C)(C)C(=O)OCOC(=O)[C@@H]1N2C(=O)[C@@H](/N=C/N3CCCCCC3)[C@H]2SC1(C)C [Pivmecillinam hydrochloride]	0.184 ± 0.0062	0.249 ± 0.0036	0.282 ± 0.0063	0.326 ± 0.0058	0.191 ± 0.016	0.191 ± 0.021	0.323 ± 0.028	0.363 ± 0.022	0.218 ± 0.022	0.222 ± 0.024	0.4196 ± 0.0028	0.344 ± 0.012
O=C(O)CCc1nc(-c2ccccc2)c(-c2ccccc2)o1 [Oxaprozin]	0.143 ± 0.0053	0.169 ± 0.0038	0.206 ± 0.0029	0.102 ± 0.0063	0.0905 ± 0.0025	0.0775 ± 0.0013	0.223 ± 0.022	0.165 ± 0.0041	0.139 ± 0.0021	0.152 ± 0.0088	0.3746 ± 0.0018	0.128 ± 0.0076
CC(=O)OC(C)C[N+](C)(C)C (stereo unspecified) [Methacholine chloride]	0.238 ± 0.0071	0.282 ± 0.0064	0.269 ± 0.0094	0.171 ± 0.011	0.187 ± 0.0089	0.134 ± 0.0072	0.361 ± 0.092	0.428 ± 0.025	0.2263 ± 0.0013	0.243 ± 0.023	0.413 ± 0.021	0.361 ± 0.015
CC(NCCc1ccc(O)cc1)C(O)c1ccc(O)cc1 (stereo unspecified) [Ritodrine hydrochloride]	0.234 ± 0.0026	0.313 ± 0.011	0.2537 ± 0.0014	0.21 ± 0.032	0.176 ± 0.0022	0.144 ± 0.0063	0.251 ± 0.027	0.348 ± 0.055	0.179 ± 0.0043	0.185 ± 0.01	0.408 ± 0.0081	0.36 ± 0.019
COc1ccccc1N1CCN(CCCNc2cc(=O)n(C)c(=O)n2C)CC1 [Urapidil hydrochloride]	0.224 ± 0.0078	0.274 ± 0.021	0.259 ± 0.0036	0.173 ± 0.017	0.17 ± 0.004	0.137 ± 0.0051	0.28 ± 0.038	0.455 ± 0.065	0.183 ± 0.017	0.201 ± 0.015	0.409 ± 0.017	0.326 ± 0.011
O=C1Nc2ccc(Cl)cc2[C@@](C#CC2CC2)(C(F)(F)F)O1 [Efavirenz]	0.0395 ± 0.00017	0.0401 ± 0.00093	0.0421 ± 0.0013	0.0412 ± 0.0003	0.03963 ± 0.00025	0.0413 ± 0.0013	0.0541 ± 0.0055	0.0488 ± 0.0019	0.0481 ± 0.00017	0.048 ± 0.00069	0.259 ± 0.075	0.049 ± 0.00044
CC(C)C(=O)Nc1ccc([N+](=O)[O-])c(C(F)(F)F)c1 [Flutamide]	0.191 ± 0.0072	0.189 ± 0.0088	0.161 ± 0.0036	0.203 ± 0.0051	0.0619 ± 0.00076	0.0856 ± 0.0029	0.156 ± 0.024	0.165 ± 0.01	0.177 ± 0.013	0.218 ± 0.039	0.383 ± 0.036	0.16 ± 0.036
CC(=O)OCC(CCn1cnc2cnc(N)nc21)COC(C)=O [Famciclovir]	0.23 ± 0.005	0.288 ± 0.0069	0.269 ± 0.0058	0.184 ± 0.031	0.21 ± 0.021	0.14 ± 0.0045	0.284 ± 0.048	0.386 ± 0.039	0.179 ± 0.0051	0.199 ± 0.031	0.4163 ± 0.0038	0.346 ± 0.0062

From the supplement of paper PMC9262897, “Low-cost anti-mycobacterial drug discovery using engineered E. coli” (Nature Communications, 2022)
